PfM18AAP inh = PfM18AAP enzyme inhibition. recombinant PfM18AAP, H-Glu-NHMec fluorogenic cleavage. inhibition, % at 7.35 µM. hit rate 1.2% among 290,000;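 active means inhibition above the campaign mean inhibition over all tested compounds plus 3 SD, cut at about 28% in these data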
SMARCA2 act = activators of SMARCA2 function. AID 652017. MG213 cells, MMTV-luciferase reporter, dexamethasone, overnight. activation, % at 9.1 µM. hit rate 1% among 370,000; in the data active means activation above about 7.8%
Exocytosis inh = blocks lytic granule exocytosis; TALL-104 LAMP-1 surface exposure, flow cytometry; cells stimulated with thapsigargin and PMA; inhibition, % at 10 µM; hit rate 0.66% among 360,000; AID 651702;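 active means inhibition above about 55%, limit read from the data; inconclusive means no clear call, values can overlap the other calls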
ALR H2O2 inh = inhibitors of human sulfhydryl oxidase ALR | AID 485317 | hit rate 3.8% among 290,000 | purified ALR, DTT oxidation, H2O2 HRP-luminol luminescence | P55789 | inhibition, % (test concentration not listed);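 active means mean replicate inhibition above about 79%, with every replicate also reaching it, limit read from the data; inconclusive means only one of the two criteria met; inactive means mean below limit and not every replicate reaching it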
Target sequence (P55789 whole entry, looked up): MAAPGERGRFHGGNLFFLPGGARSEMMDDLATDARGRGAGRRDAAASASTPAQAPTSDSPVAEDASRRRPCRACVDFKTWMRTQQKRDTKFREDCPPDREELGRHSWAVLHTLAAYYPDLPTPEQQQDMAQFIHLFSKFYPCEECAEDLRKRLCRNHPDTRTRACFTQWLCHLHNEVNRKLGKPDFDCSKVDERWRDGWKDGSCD
beta cell repl = MIN6 beta-cell proliferation induction; hit rate 0.29% among 330,000; AID 2380; MIN6 cells proliferation, ATPlite luminescence, 48 h; cells starved in 0.2% serum; 100% = growth in 10% serum; proliferation, % at 10 µM;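 active means compounds whose signal lies at least 3.5 SD above the mean of all wells on their plate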
GASC-1 inh = inhibitors of human GASC-1 (JMJD2C) demethylase. Q9H3R0. inhibition, % at 2.35 µM. GST-JMJD2C(1-420) H3K9me3 demethylation, DELFIA europium. hit rate 0.069% among 330,000;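 active means more than half of a compound's replicate wells show inhibition beyond 50%, single wells judged on their own value; inconclusive means some, but no more than half, of replicates pass 50% inhibition; inactive means no replicate passes 50% inhibition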;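 further: signal counts dimethyl H3K9 product captured on neutravidin plate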
Target sequence (Q9H3R0 1-420 limits assumed): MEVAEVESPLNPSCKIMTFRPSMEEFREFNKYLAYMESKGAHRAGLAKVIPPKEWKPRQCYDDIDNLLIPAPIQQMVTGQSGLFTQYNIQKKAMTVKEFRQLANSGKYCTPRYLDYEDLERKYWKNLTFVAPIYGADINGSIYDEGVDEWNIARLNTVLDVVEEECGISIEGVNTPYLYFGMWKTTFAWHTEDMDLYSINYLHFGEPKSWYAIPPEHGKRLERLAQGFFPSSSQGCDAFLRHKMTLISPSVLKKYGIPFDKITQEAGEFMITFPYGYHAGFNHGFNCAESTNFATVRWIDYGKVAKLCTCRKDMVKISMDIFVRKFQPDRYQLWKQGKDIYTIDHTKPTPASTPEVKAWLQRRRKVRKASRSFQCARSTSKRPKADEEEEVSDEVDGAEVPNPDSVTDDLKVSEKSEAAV
SMARCA2 act conf = SMARCA2 activation, confirmation screen; activation, % at 9.1 µM; MG213 cells, MMTV-luciferase with dexamethasone, luminescence, overnight; MG213 cells expressing E1A, Rb sequestered; DMSO wells 0%, reference activator 100%; AID 652260; shares compounds with SMARCA2 act; hit rate 30% among 3,500;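 active means activation above its plate's cutoff, the mean activation of tested wells plus 3 SD, cut at about 7.9% in these data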
VP16 Luc act = GAL4-VP16 reporter activation counter-screen; shares compounds with SMARCA2 act; HEK293 GAL4-VP16 pG5luc reporter, luciferase luminescence; scaled: DMSO wells 0%, SAHA wells 100%; activation, % at 9.1 µM; hit rate 41% among 3,500;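 active means activation above the solvent-only control well mean plus 3 SD, averaged across control plates, cut at about 5.2% in these data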
Of the large screens only hits and unclear results are named; the others gave an inactive call (follow-up assays come after a bar, where shown). An excerpt weighted towards active compounds, which were near 5.4% of everything screened.

COC(=O)[C@]12C[C@H](CC(=O)NCCC(C)C)C(=O)N(Cc3ccc(Cl)cc3Cl)C1=C[C@H](C(C)(C)C)O[C@@H]2C	none (no result: PfM18AAP inh, Exocytosis inh, ALR H2O2 inh, beta cell repl, GASC-1 inh)
CCC(C(=O)Nc1ccccc1N1CCCC1)c1cccc(C)c1 (stereo unspecified)	none (no result: PfM18AAP inh, Exocytosis inh, ALR H2O2 inh, beta cell repl, GASC-1 inh)
Cc1ccc2nc(-c3ccccc3O)c(Nc3ccc4c(c3)OCCO4)n2c1	none
COc1ccc(-c2noc(CSc3nc4ccccc4c(=O)n3-c3ccc(C)cc3)n2)cc1	SMARCA2 act 12 | SMARCA2 act conf inactive | VP16 Luc act inactive
CCn1cc(C(=O)N2CCCC(N3CCN(c4ccccc4C)CC3)C2)cn1 (stereo unspecified)	SMARCA2 act 12.4 | SMARCA2 act conf inactive | VP16 Luc act inactive
CC(=O)OCCCN1C(=O)CCC12CCC(C)CC2 (stereo unspecified)	none (no result: PfM18AAP inh, Exocytosis inh, ALR H2O2 inh, beta cell repl, GASC-1 inh)
Cc1ccccc1C(=O)NC(CC(C)C)C(=O)OCc1cc(=O)n2cc(Br)ccc2n1 (stereo unspecified)	SMARCA2 act 9.4 | SMARCA2 act conf inactive | VP16 Luc act 8.8
CSc1ccc(Cn2c(C)c(C(=O)NCc3ccc(F)cc3)sc2=O)cc1	none (no result: PfM18AAP inh, ALR H2O2 inh, beta cell repl, GASC-1 inh)
O=C(CS(=O)c1ccc(C(F)(F)F)cc1[N+](=O)[O-])Oc1ccccc1 (stereo unspecified)	SMARCA2 act 15.6, Exocytosis inh 55.8, ALR H2O2 inh 98.6 | SMARCA2 act conf inactive | VP16 Luc act inactive
CCCN(CC1CC1)C(=O)c1ccc(CNC(=O)c2cccc(Br)c2)cc1	none (no result: PfM18AAP inh, Exocytosis inh, ALR H2O2 inh, beta cell repl, GASC-1 inh)
COc1ccc(NC(=O)c2oc3ccccc3c2C)cn1	SMARCA2 act 9.8 | SMARCA2 act conf 9.7 | VP16 Luc act 5.4
O=C(COC(=O)c1ccc(-c2ccc([N+](=O)[O-])cc2)o1)NC(=O)NC1CCCCC1	none
Cc1ccc(-n2c(Cc3cccs3)nnc2SCC(=O)Nc2ccc(OCc3ccccc3)cc2)cc1	none (no result: PfM18AAP inh, Exocytosis inh, ALR H2O2 inh, beta cell repl, GASC-1 inh)
CS(=O)(=O)N1CCC(C(=O)Nc2ccc(F)cc2)CC1	none
CN(C)C(=O)CCc1nc(-c2ccc(C(C)(C)C)cc2)no1	SMARCA2 act 11 | SMARCA2 act conf inactive | VP16 Luc act 5.3
COC(=O)CNC(=O)COC(=O)c1ccc(OC)c([N+](=O)[O-])c1	SMARCA2 act 9.1 | SMARCA2 act conf inactive | VP16 Luc act inactive
C=CCN(C(=O)Cc1cccs1)c1nc(-c2ccc(S(C)(=O)=O)cc2)cs1	none
Cc1ccc(C(=O)CSc2nc(C)cc(C)c2C(N)=O)cc1	none
O=C(NCc1ccc(Cl)cc1)c1ccc(CNc2c(N3CCCC3)c(=O)c2=O)cc1	none (no result: ALR H2O2 inh)
CCc1nc2ccc(C(=O)N(C)Cc3ccccc3)cn2c1N(C)Cc1ccc(OC)cc1	SMARCA2 act 9.9 (no result: PfM18AAP inh, ALR H2O2 inh, beta cell repl, GASC-1 inh) | SMARCA2 act conf inactive | VP16 Luc act inactive
O=C(COC(=O)CCC(=O)c1ccc(F)cc1)NCCc1ccccc1	none (no result: PfM18AAP inh)
COc1cc(O)c(C(CCN2CCCC(C)C2)c2ccc3c(c2)OCO3)c(OC)c1 (stereo unspecified)	none (no result: PfM18AAP inh)
O=C(Nc1ccc(F)cc1)c1cnccn1	SMARCA2 act 8.7 (no result: PfM18AAP inh, ALR H2O2 inh, beta cell repl, GASC-1 inh) | SMARCA2 act conf inactive | VP16 Luc act inactive
CC(c1ccccc1)N1CCn2c(nc3cc(NC(=O)c4cccs4)ccc32)C1 (stereo unspecified)	SMARCA2 act 9.9 | SMARCA2 act conf inactive | VP16 Luc act inactive
O=C(NCC1CCCO1)c1ccccc1 (stereo unspecified)	none
CCOc1cc(/C=N/NC(=O)c2ccc(NC(=O)C3CC3)cc2)ccc1O	none
COc1cc2c(cc1OC)C(c1cc3ccc(C)cc3[nH]c1=O)N(C(=O)c1ccco1)CC2 (stereo unspecified)	SMARCA2 act 11 | SMARCA2 act conf inactive | VP16 Luc act inactive
Cc1ccnc(N2C(=O)c3cccc4c([N+](=O)[O-])ccc(c34)C2=O)c1	SMARCA2 act 9.9, Exocytosis inh 77 | SMARCA2 act conf inactive | VP16 Luc act inactive
Nc1nc(-c2cccs2)cs1	none (no result: SMARCA2 act)
CCCC(c1nnnn1C(C)(C)C)N1CCN(Cc2ccccc2OC)CC1 (stereo unspecified)	none
Cc1ccccc1CN1CCCCC(NC(=O)c2c(F)cccc2F)C1=O (stereo unspecified)	none (no result: PfM18AAP inh, Exocytosis inh, ALR H2O2 inh, beta cell repl, GASC-1 inh)
COc1ccccc1NC(=O)CCN1C(=O)c2ccccc2C1=O	SMARCA2 act 9.5 | SMARCA2 act conf inactive | VP16 Luc act inactive
O=S(=O)(Nc1nc2ccccc2nc1N1CCc2ccccc2C1)c1ccc(Cl)cc1	SMARCA2 act 9.0 | SMARCA2 act conf inactive | VP16 Luc act inactive
COc1ccc(CCn2c(SCCN3CCCCC3)nc3ccccc3c2=O)cc1OC	SMARCA2 act 13 | SMARCA2 act conf inactive | VP16 Luc act inactive
COC(=O)[C@]12C[C@H](CC(=O)NCc3cccc4ccccc34)C(=O)N(Cc3ccc(Cl)cc3Cl)C1=C[C@H](C(C)(C)C)O[C@@H]2C	none (no result: PfM18AAP inh, Exocytosis inh, ALR H2O2 inh, beta cell repl, GASC-1 inh)
O=C(COC(=O)CC1CCCC1)Nc1cc2c(cc1Cl)C(=O)c1ccccc1C2=O	SMARCA2 act 8.1 | SMARCA2 act conf 8.6 | VP16 Luc act 14
Cc1ccsc1C(=O)NNC(=O)C1CC=CCC1C(=O)O (stereo unspecified)	SMARCA2 act 8.6 | SMARCA2 act conf inactive | VP16 Luc act inactive
CCN(C1CCCCC1)S(=O)(=O)c1ccc(-n2cnnn2)c(C)c1	SMARCA2 act 9.3 | SMARCA2 act conf inactive | VP16 Luc act inactive
CC1(C)Cc2c(c(-c3ccco3)nc3sc4c(NCCCO)ncnc4c23)CO1	SMARCA2 act 10.0 | SMARCA2 act conf 15 | VP16 Luc act inactive
Cc1ccccc1Oc1cc(-n2ncc(Cl)c(Cl)c2=O)ncn1	SMARCA2 act 11, ALR H2O2 inh 97 (no result: beta cell repl) | SMARCA2 act conf inactive | VP16 Luc act inactive
Cc1cc(C(=O)N2CCC2(C)C(=O)NS(=O)(=O)c2cccc(Cl)c2)nn1C (stereo unspecified)	SMARCA2 act 8.1 (no result: PfM18AAP inh, ALR H2O2 inh, beta cell repl, GASC-1 inh) | SMARCA2 act conf inactive | VP16 Luc act inactive
CCN(Cc1ccccc1)C(=O)Nc1c(Cl)cccc1Cl	none (no result: PfM18AAP inh, Exocytosis inh, ALR H2O2 inh, beta cell repl, GASC-1 inh)
COc1c(C(=O)NNC(=O)c2ccccc2)csc1Br	SMARCA2 act 15.7 | SMARCA2 act conf inactive | VP16 Luc act 7.0
Cc1ccc(NC(=O)CCCC(=O)O)c(Br)c1	none
O=C(Nc1ccccc1)Nc1nccs1	SMARCA2 act 9.0 | SMARCA2 act conf inactive | VP16 Luc act inactive
CC(=O)c1c(O)cc(C(C)C)n(-c2ccccc2)c1=O	SMARCA2 act 20 | SMARCA2 act conf inactive | VP16 Luc act inactive
O=C(c1[nH]ncc1-c1cccc(Br)c1)C1CO1 (stereo unspecified)	SMARCA2 act 11 | SMARCA2 act conf 12 | VP16 Luc act inactive
CCn1c(SCC(=O)Nc2ccccc2-c2ccccc2)nnc1-c1ccc(C)cc1	none (no result: PfM18AAP inh, Exocytosis inh, ALR H2O2 inh, beta cell repl, GASC-1 inh)
COc1ccc(-c2cc(NC=O)c3ncc(-c4ccc(OC)c(OC)c4)n3c2)cc1OC	SMARCA2 act 13 (no result: PfM18AAP inh, ALR H2O2 inh, beta cell repl, GASC-1 inh) | SMARCA2 act conf 15 | VP16 Luc act 8.6

From PubChem
